Screen size: about 4,100 compounds; about 1,600 (39%) were called active. Not shown: some 25% with an inconclusive outcome. The list shows a part of the results. Values without a mark were called inactive. The call rests on the fitted dose curve; in most records, active means well fitted inhibition curve with a large enough effect; inconclusive means small, poorly fitted or top-dose-only effect; inactive means no such curve, though single readings can be large or run the other way.
Experiment: qHTS Validation assay for Inhibitors of Plasmodium falciparum Dd2 growth in vitro; further: nearly all actives have a fitted effect of over 70% in size
Conditions: P. falciparum Dd2 in RBCs, SYBR Green growth, 72 h; series mostly up to 28.7 µM; activity change, negative = inhibition: at the top concentration
Excerpt: Malaria, a parasitic disease spread to humans through the bite of a Plasmodium infected Anopheles mosquito, continues to be a global health burden affecting millions of people, with an estimated 228 million cases and 405,000 deaths in 2018. Concerns about safety and limitations of current antimalarial treatments strongly emphasize the need to develop new therapeutic options. The scarce number of chemotypes and validated drug targets with efficacy against the liver stage, have hindered development of new antimalarials. To address this, a chemoprophylactic drug discovery effort was conducted through a combined phenotypic high-throughput asexual blood stage and liver stage screen, providing a robust foundation to identify liver-stage active lead chemotypes. Compounds were initially screened against Plasmodium falciparum Dd2 strain parasites using a in vitro SYBRGreen-1 based 72 hr proliferation assay to identify novel chemotypes to advance to liver stage assays. NIH/NCATS Early Translation Branch Assay Submitter (PI): Anton Simeonov Ph.D.
[…] Assay Protocol: PROTOCOL TABLE (as described by Inglese et al., 2007) SEQUENCE No. (e.g., 1, 2, 3, etc.); PARAMETER (e.g., Cells, Incubation, Reagent, etc.); VALUE; DESCRIPTION SEQUENCE, Parameter, Description 1; Reagent; 3 uL complete malaria growth medium, 1536 TC treated Black clear bottom plate 2; Controls; 23 nL positive control artesunate (300 nM final) to column 1; Neutral control DMSO to columns 2-4 3; Compound; 23 nL of compounds in dose response concentration (29 uM to 0.5 nM final) 4; Reagent; 5 uL malaria infected red blood cells (2.5% hematocrit final, 0.3% parasitemia 5; Time; 72 hours at 37C (5% O2, 5% CO2, 90% N2; 95% Rh) 6; Reagent; 2 uL lysis buffer/SYBRGreen-1, 25 sec shake immediately following dispense 7; Time; ~16 hours at 37C (5% O2, 5% CO2, 90% N2; 95% Rh) 8; Detector; EnVision (PerkinElmer) bottom read at 485/14nm excitation and 535/25 nm emission NOTES (numbers refer to sequence above): 1; Complete Malaria Growth Media: 1X RPMI-1640 w/L-glutamine, 5.5g/L Albumax II, 367 uM Hypoxanthine, 25 mM HEPES, 0.25% Sodium Bicarbonate, 35 uM Gentamicin sulfate 2; Controls were added using the Kalypsis Pintool (Wako USA) equipped with 1536 pinhead 3; Compounds were added in a 7-point, titration with a high final concentration of 29 uM by Pintool from seven inter-plate titrations of library plates and two DMSO control plates at the beginning and end (see Yasgar et al., 2008). 4; Red blood cells infected with Plasmodium falciparum Dd2 parasites were used. 6; Lysis buffer: 20 mM Tris-HCl, 10 mM EDTA, 0.16% Saponin, 1.6% Triton-X, 10X SYBR Green. REFERENCE: Inglese J, Shamu CE, Guy RK. 2007. Reporting data from high-throughput screening of small-molecule libraries. Nat Chem Biol. doi:10.1038/nchembio0807-438 Yasgar A, Shinn P, Jadhav A, Auld D, Michael S, Zheng W, Austin CP, Inglese J, Simeonov A. 2008. Compound Management for Quantitative High-Throughput Screening. J Lab Autom 13:79-89. doi:10.1016/j.jala.2007.12.004
On the % scale 0 is the no-effect control and ±100 the full control effect; potency means the concentration at half of the fitted maximal effect.

Row | SMILES | Potency | activity change, negative = inhibition
1 | CCOc1ccc(-c2cc3c(=O)n(CCNC(=O)c4cccc(C#N)c4)ccn3n2)cc1 |  | -6.7%
2 | CNC(=O)c1[nH]nc2c1CCc1cc(OC)ccc1-2 |  | -19.9%
3 | COc1cc(OC)cc(C(=O)Oc2c(CN3CCOCC3)cc(Cl)c3cccnc23)c1 |  | 2.5%
4 | CC(=O)Nc1ccc2nnc(-c3ccc(C(=O)N4CCCCCC4)cc3)n2c1 | 8410 nM (active) | 
5 | CCOc1ccc(C(C)NC(=S)NC2CCCCC2)cc1OCC (stereo not given) | 211 nM (active) | 
6 | COc1ccccc1NCc1cc(=O)oc2c(C)c(O)ccc12 | 5960 nM (active) | 
7 | CC(=O)N1CCC(C2CCN(Cc3cc(Cl)ccc3F)C2)CC1 (stereo not given) |  | -23.3%
8 | COc1ccc(CCNC(=O)CCc2cn(Cc3ccc(F)cc3)c3ccccc23)cc1OC |  | -6.47%
9 | COc1cc(C)cc(CN2CCC(Cc3ccccc3)CC2)c1O | 750 nM (active) | 
10 | CN1CCN(C(=O)c2ccc3c(c2)N(Cc2c(F)cccc2Cl)C(=O)c2ccccc2S3)CC1 | 59.6 nM (active) | 
11 | CN(C)C[C@H]1C[C@@H](CO)CN(C(=O)c2ccccc2OC(F)(F)C(F)F)C1 |  | 26.4%
12 | Oc1ccc(-c2ccccc2)cc1CN1CCCCCC1 | 266 nM (active) | 
13 | O=C(Nc1ccc([N+](=O)[O-])cc1)Nc1ccc(OC(F)F)c(Cl)c1 | 2660 nM (active) | 
14 | C/C=C/c1cc(CN2CCN(c3ccccc3)CC2)c(O)c(OC)c1 | 5960 nM (active) | 
15 | Cc1nonc1CC(=O)N1CCCC(CNS(=O)(=O)c2cccs2)C1 (stereo not given) |  | 47.9%
16 | O=C(Cc1ccc(O)cc1)N1CC(CNc2ccccc2)C2(C1)CN(c1ccccc1)C2 (stereo not given) | 243 nM (active) | 
17 | CC(C)OCCCNc1sc(S(=O)(=O)c2ccccc2)nc1S(=O)(=O)c1ccc(Cl)cc1 | 266 nM (active) | 
18 | COc1ccccc1Nc1cnc2ccc(-c3ccc(OC)c(OC)c3)nn12 | 1530 nM (active) | 
19 | COc1ccc2c(c1OC)C(=O)OC2CC(=O)c1ccc(O)cc1 (stereo not given) |  | 14.8%
20 | O=C(Nc1ccc2c(c1)C(=O)N1CCC[C@H]1C(=O)N2)c1cc(-c2ccccc2)n[nH]1 |  | -18.8%
21 | Cc1ccccc1Nc1nnc(SCc2cc(=O)n3ccsc3n2)s1 |  | 4.3%
22 | CC(C)c1nc2oc3c(NCC4CCCO4)ncnc3c2c2c1CCC2 (stereo not given) |  | -24.5%
23 | CC(C)CC(NC(=O)C(NC(=O)OC(C)(C)C)C(C)C)C(=O)NC(CCC(=O)OCc1ccccc1)C(N)=O (stereo not given) | 8410 nM (active) | 

Row | SMILES | Potency | activity change, negative = inhibition
24 | C=CCN(Cc1ccccc1OCC)C(=O)c1ccc(N(C)S(C)(=O)=O)cc1 |  | 4.22%
25 | Cc1cc(C)cc(C(=O)NC2CCN(c3cc(-c4ccc(F)cc4)[nH]n3)C2)c1 (stereo not given) |  | -3.35%
26 | COc1ccc(N=C2NC(=O)/C(=C\c3ccco3)S2)cc1 |  | 18.9%
27 | CCCS(=O)(=O)c1nc(S(=O)(=O)c2ccc(C)cc2)c(NCCCOC(C)C)s1 | 2110 nM (active) | 
28 | COc1ccc(NC(=O)c2ccc(-c3nnc4ccc(NC(=O)C5CCC5)cn34)cc2)cc1 | 4220 nM (active) | 
29 | CC(C)(C)NC(=O)c1ccc(-c2nnc3ccc(NC(=O)C4CC4)cn23)cc1 | 9440 nM (active) | 
30 | Cc1ccc(NC(=O)C2CCN(S(=O)(=O)c3ccc4[nH]c(=O)ccc4c3)CC2)cc1C |  | 30.7%
31 | Oc1ccc(CN2CCCCC2)nc1-c1ccccc1 | 531 nM (active) | 
32 | CCn1ccc2sc(C)c(C(=O)N3CCC(Cc4ccccc4)CC3)c2c1=O |  | 1.55%
33 | CN1CCNc2nc(COc3ccc(Oc4ccccc4)cc3)n(Cc3ccccc3)c2C1=O |  | -10.4%
34 | Cc1ccccc1C(=O)NNc1ccc(-c2csnn2)cc1 |  | 37.5%
35 | CCN1CCN(C(=O)c2ccc3c(c2)N(Cc2c(F)cccc2Cl)C(=O)c2ccccc2S3)CC1 | 8.4 nM (active) | 
36 | COC(C)c1ccc(-c2cc(C(=O)O)cc(S(=O)(=O)NC(C)C)c2)cc1 (stereo not given) |  | 33.1%
37 | Cc1ccc(NC(=O)CCS(=O)(=O)c2ccc(Br)cc2)c(C)c1 |  | 40%
38 | N=c1n(CCN2CCCCC2)c2ccccc2n1CC(O)COc1ccc(Cl)cc1Cl (stereo not given) | 4220 nM (active) | 
39 | CC(C)c1noc(-c2cn(C3CCN(C(=O)COc4ccccc4)CC3)nn2)n1 |  | 22.5%
40 | COc1ccc(C)cc1NCc1cc(=O)oc2cc(-c3ccccc3)c(O)cc12 | 5310 nM (active) | 
41 | CCN1CCN(C(=O)c2ccc(-c3nnc4ccc(NC(=O)C5CC5)cn34)cc2)CC1 | 6680 nM (active) | 
42 | Cn1c2c(c(=O)n(C)c1=O)C(c1cc(Br)ccc1F)CC(=O)N2 (stereo not given) |  | 44.2%
43 | COc1ccccc1Nc1cnc2ccc(-c3ccc(F)cc3)nn12 | 6850 nM (active) | 
44 | COC[C@@H]1CN(Cc2cc(OC)cc(OC)c2)C[C@H]1C(=O)N(C)C |  | 12.8%
45 | O=C(NCCc1c[nH]c2ccccc12)c1cncc(Br)c1 |  | 7.82%
